Source: PubChem
Shown are actives, neighbours in structure and some others; about 2.9% of the full set was active somewhere.
PAFAH1B2 FP inh: PAFAH1B2 (human) inhibition. actives 1.2% (n = 340,000). recombinant PAFAH1B2, FP-rhodamine activity probe, fluorescence polarization. inhibition, % at 3.39 µM. P68402;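 active = inhibition above the mean of all tested compounds plus 3 SD, cut at about 24% in these data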;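 also: 0% = enzyme with DMSO and 100% = wells lacking PAFAH1B2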
Target sequence (P68402 whole entry, looked up): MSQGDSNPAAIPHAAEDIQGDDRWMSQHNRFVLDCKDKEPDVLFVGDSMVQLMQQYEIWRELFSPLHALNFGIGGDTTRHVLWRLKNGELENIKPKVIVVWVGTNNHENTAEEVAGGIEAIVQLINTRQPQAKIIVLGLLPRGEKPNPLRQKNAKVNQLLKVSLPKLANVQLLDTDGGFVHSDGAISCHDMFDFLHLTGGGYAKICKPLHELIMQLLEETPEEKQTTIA
EBNA-1 inh: blocks EBNA-1 binding to DNA; EBNA-1 DNA binding, fluorescence polarization; inhibition, % at 14.8 µM; actives 0.34% (n = 300,000); in the data active = inhibition above about 28%
pPAFAH inh: pPAFAH (human) enzyme inhibition | Q13093 | AID 463082 | actives 1.5% (n = 330,000) | recombinant pPAFAH, FP-rhodamine probe fluorescence polarization | inhibition, % at 3.39 µM;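 active = inhibition above the mean inhibition across the screen plus 3 SD, cut at about 25% in these data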;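 also: inhibitors block binding of the rhodamine activity-based probe so polarization drops; 0% = enzyme with DMSO and 100% = wells lacking pPAFAH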
PAFAH1B3 FP inh: blocks human PAF acetylhydrolase 1B catalytic subunit 3 | inhibition, % at 3.39 µM | Q15102 | actives 0.28% (n = 340,000) | recombinant PAFAH1B3, FP-rhodamine probe, fluorescence polarization;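 active = inhibition above the screen-wide average of all tested compounds plus 3 SD, cut at about 25% in these data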;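 also: 0% = enzyme with DMSO only and 100% = wells lacking PAFAH1B3 protein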
Target sequence (Q15102 whole entry, looked up): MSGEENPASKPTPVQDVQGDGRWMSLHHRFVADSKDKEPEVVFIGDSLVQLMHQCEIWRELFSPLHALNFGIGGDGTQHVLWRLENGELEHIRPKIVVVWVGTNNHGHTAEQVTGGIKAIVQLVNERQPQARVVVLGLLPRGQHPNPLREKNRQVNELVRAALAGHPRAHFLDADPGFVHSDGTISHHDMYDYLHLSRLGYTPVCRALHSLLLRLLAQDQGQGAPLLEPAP
ZTA DNA inh: blocks Epstein-Barr virus ZTA, an EBNA-1 counter-screen. P03206. ZTA-DNA binding, fluorescence polarization. inhibition, % at 11 µM. actives 0.15% (n = 320,000); in the data active = inhibition above about 33%
PAFAH2 FP inh: PAFAH2 (human) inhibition; recombinant PAFAH2, FP-rhodamine activity probe, fluorescence polarization; inhibition, % at 3.39 µM; actives 0.99% (n = 340,000); AID 492956;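 active = inhibition above the mean over all tested compounds plus 3 SD, cut at about 30% in these data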;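 also: inhibitors block probe labeling of enzyme so polarization drops; 0% = enzyme with DMSO and 100% = wells lacking PAFAH2 protein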
PAFAH2 FP conf: PAFAH2 (human) inhibition, confirmed; shares compounds with PAFAH2 FP inh; recombinant PAFAH2, FP-rhodamine activity probe, fluorescence polarization; inhibition, % at 3.39 µM; actives 65% (n = 2,300); AID 493030;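 active = mean inhibition over three repeats above a set limit taken from the earlier primary screen, cut at about 30% in these data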;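 also: inhibitor blocks binding of rhodamine activity probe so polarization falls; 0% = enzyme with DMSO and 100% = wells lacking PAFAH2 protein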
Active calls of the source: *; nt = no result shown.

SMILES	PAFAH1B2 FP inh	EBNA-1 inh	pPAFAH inh	PAFAH1B3 FP inh	ZTA DNA inh	PAFAH2 FP inh	PAFAH2 FP conf
CC(NC(=O)COC(=O)COc1cccc2c1OC(C)(C)C2)c1ccccc1 (centres undefined)	-0.9	11.3	3.4	-3.9	0.6	2.7	nt
COc1ccc(C2CC(c3ccccc3)=NN2C(=O)COC(=O)c2cc(S(=O)(=O)N3CCOCC3)ccc2Cl)cc1 (centres undefined)	-7.7	1.1	-2.0	-15.1	4.2	30.8*	23.4
Nc1ncccc1C(=O)OCC(=O)NC1CCCCCC1	5.1	nt	6.5	9.4	-7.4	41.8*	25.0
COc1cccc(/C=C2\SC(=S)N(NS(=O)(=O)c3ccc(C)cc3)C2=O)c1OC	5.4	7.5	16.0	6.5	16.4	32.8*	21.8
CCCCN(C(=O)c1cc(Cl)nc2ccccc12)c1c(N)n(CCCC)c(=O)[nH]c1=O	-2.6	5.0	0.8	8.3	7.1	3.5	nt
COc1ccc(S(=O)(=O)N(C)C)cc1NC(=O)c1ccc(OCC(=O)N2CCOCC2)c(OC)c1	0.1	-9.4	6.1	8.0	6.5	-1.7	nt
COc1ccc(/C=C/C(=O)OCC(=O)NCc2ccccc2)cc1OC	4.5	nt	3.1	7.0	-4.9	49.6*	47.4*
O=C(COC(=O)c1ccccc1F)NC1CCCC1	3.5	-3.8	15.8	4.4	5.0	64.0*	59.5*
Cc1c(C#N)c(N)nc2c3c(sc12)NC(=O)CC3c1ccc(F)cc1 (centres undefined)	-1.9	-13.4	3.5	4.7	10.5	-3.9	nt
C#CCNC(=O)C1=C[C@@H](c2ccc(C(F)(F)F)cc2)[C@H](CCCO)[C@@H](OCC)O1	0.7	5.9	3.3	14.1	3.4	-2.3	nt
Cc1cccc(NC(=O)CNC(=O)COc2ccc(-c3ccc(C#N)cc3)cc2)c1C	-2.7	-7.7	0.1	-16.1	-8.0	-2.6	nt
CCN(Cc1cc(=O)n2ccsc2n1)c1cccc2ccccc12	7.5	-10.0	5.1	6.5	1.1	8.0	nt
Cc1ccc(CNC(=O)CC(C)S(=O)(=O)c2ccc3c(c2)NC(=O)C(C)S3)cc1 (centres undefined)	6.8	0.9	6.1	1.4	-11.8	-2.8	nt
O=C(c1ccc2oc(CCc3ccccc3)nc2c1)N1CC[C@H](O)C1	0.6	-5.5	0.3	-0.1	-8.6	2.3	nt
COc1ccc(CCNC(=O)COC(=O)c2ccc(C)s2)cc1	7.3	nt	13.1	3.8	-0.6	55.5*	47.2*
Cc1ccc(C(=O)OCC(=O)Nc2sccc2C(N)=O)cc1NC(=O)c1ccco1	-1.3	-3.1	1.2	-1.3	12.9	15.6	nt
Cc1nnnn1CC(=O)Nc1cccc([N+](=O)[O-])c1	2.0	-6.2	-9.5	6.6	9.9	4.7	nt
Cc1ccccc1-n1c(SC2CCOC2=O)nnc1-c1ccncc1 (centres undefined)	0.9	-10.9	2.7	1.1	-0.3	1.2	nt
CC(C)=CC(=O)OCC(=O)Nc1ccc(SC(F)F)cc1	0.3	11.4	21.3	1.2	-8.7	78.3*	84.6*
CC(c1ccncn1)N(C)C(=O)c1ccc2oc(Cc3ccccc3)nc2c1 (centres undefined)	-3.1	-2.0	1.2	6.4	6.6	35.9*	26.8
Cc1nc(C#N)c(N/N=C/c2c(F)cccc2Cl)o1	1.3	-1.9	-1.7	3.2	-1.6	9.7	nt
Cc1cc(C)cc(SCc2noc(C(=O)NCC3CCCO3)c2C(=O)O)c1 (centres undefined)	7.2	-1.9	-0.1	9.2	-4.6	36.3*	28.7
COc1cccc(NC(=O)COC(=O)c2cc(S(=O)(=O)N3CCOCC3)ccc2C)c1	1.4	0.1	3.2	6.2	7.7	35.1*	21.2
Oc1ccc2ccccc2c1/C=N/Nc1ccccc1	10.3	-5.9	7.6	3.1	1.6	5.2	nt
CCCS(=O)(=O)c1c(S(=O)(=O)CCC)c2ccc(C(N)=O)cn2c1C(=O)c1ccccc1	-3.8	nt	nt	3.4	nt	34.3*	24.1
SMILES	PAFAH1B2 FP inh	EBNA-1 inh	pPAFAH inh	PAFAH1B3 FP inh	ZTA DNA inh	PAFAH2 FP inh	PAFAH2 FP conf
Cc1ccc(C(=O)NCC(C)NC(=O)c2ccc(C)c([N+](=O)[O-])c2)cc1[N+](=O)[O-] (centres undefined)	1.5	-9.3	4.2	1.6	1.1	2.2	nt
Cc1cc(N=Nc2ccc(C)c(N=Nc3cc(C)c(N)cc3N)c2)c(N)cc1N	3.7	1.7	17.6	21.0	-2.6	1.6	nt
Cc1ccc(NC(=O)COC(=O)c2cc(Cl)ccc2[N+](=O)[O-])cc1	5.2	0.2	4.1	2.8	1.1	56.0*	37.8*
COc1ccc(/C=C/C(=O)OCC(=O)Nc2ccc(Cl)cc2F)cc1S(=O)(=O)N1CCOCC1	2.5	-9.6	2.3	3.7	10.7	72.6*	48.1*
COc1ccc(/C=C/C(=O)OCC(=O)Nc2cc(S(=O)(=O)N(C)C)ccc2Cl)cc1	4.4	12.0	2.3	1.7	-2.6	-1.9	nt
O=C(CCOc1ccccc1)NNC(=O)c1ccccc1	8.1	nt	1.1	9.6	nt	-1.1	nt
CCOc1ccc(NC(=O)NCc2ccco2)cc1	-2.2	5.6	2.5	6.4	-1.2	2.2	nt
O=c1c2c([nH]c3ccccc13)C(=C1CCCC1)CC2	8.7	3.1	15.5	12.4	1.2	32.8*	6.5
O=C(COC(=O)C1=COCCO1)Nc1ccc(F)cc1	1.6	-1.0	6.7	5.2	-23.9	69.0*	59.1*
N#CCCn1c(SCC(=O)c2c[nH]c3ccccc23)nc2ccccc21	-3.8	-7.2	-6.6	-3.1	-5.1	-8.2	nt
N=c1oc2ccc(Br)cc2cc1C(=O)NCc1ccccc1	3.5	4.7	4.9	-2.2	8.5	-0.1	nt
O=C(OCc1nnc(-c2ccc(Cl)cc2)o1)c1ccc(O)cc1	0.8	3.3	7.3	2.1	-5.9	74.5*	68.1*
O=C(OCc1nnc(-c2ccccc2)o1)c1ccc2c(c1)OCO2	1.9	-3.8	3.2	-2.9	-16.6	57.9*	60.3*
O=C(COC(=O)/C=C/c1cccc(F)c1)Nc1cccc(S(=O)(=O)NC2=NCCCCC2)c1	3.6	nt	1.8	-0.9	nt	38.6*	16.1
O=C(COC(=O)c1ccccc1C(=O)c1ccc(Cl)c([N+](=O)[O-])c1)NC1CCCCCC1	4.7	1.6	9.2	2.2	1.2	61.9*	46.8*
CCN(CC)S(=O)(=O)c1ccc(Cl)c(NC(=O)COC(=O)C2CCCCC2)c1	6.6	nt	7.5	3.4	13.8	46.0*	30.8*
C/C(=N/OC(=O)CC(C)C)c1cc(-c2ccc(Cl)cc2)no1	-0.5	0.1	8.1	9.1	6.9	56.8*	45.3*
COc1cc(/C=C/C(=O)OCC(=O)Nc2cc(S(=O)(=O)N(C)C)ccc2Cl)ccc1O	1.9	6.3	8.2	-1.2	6.9	60.3*	59.5*
CCOc1ccc(Br)cc1S(=O)(=O)Nc1ccc(C(=O)OCC(=O)Nc2ccc(C#N)cc2)cc1	-14.3	3.2	-11.8	-40.9	-3.4	36.1*	29.9*
Cc1nn(Cc2ccccc2)c(Cl)c1C(=O)OCc1nnc(-c2ccccc2)o1	3.5	1.2	6.8	6.4	8.5	31.6*	22.9
